Drawing on PubChem BioAssay AID1619 (SRMLSC, 2009), this text covers inhibition for 95 molecules.

Out of some 220,000 compounds screened, about 830 (0.38%) were called active.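 How the source made its calls: active means compound inhibiting the enzyme by more than half at any dose during confirmatory dose-response retesting; inconclusive means strong single-dose inhibitors picked by rank but not retested; inactive means the rest.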 Not all results are given here. Results with a measured potency or affinity are listed apart.

This experiment deals with Leucine aminopeptidase (Plasmodium falciparum (isolate 3D7)) (UniProt Q8IL11). Description: P. falciparum M17LAP inhibitors, primary screen, biochemical, fluorogenic H-Leu-NHMec substrate, 1536-well (AID 1619).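 Further: plate controls were full reaction with DMSO carrier for no effect and no enzyme background for full effect.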 Particulars: recombinant M17LAP, H-Leu-NHMec fluorogenic kinetic assay; at 30 µM; hits give high values.
Chain of Leucine aminopeptidase (Plasmodium falciparum (isolate 3D7)) (Q8IL11 whole entry, looked up): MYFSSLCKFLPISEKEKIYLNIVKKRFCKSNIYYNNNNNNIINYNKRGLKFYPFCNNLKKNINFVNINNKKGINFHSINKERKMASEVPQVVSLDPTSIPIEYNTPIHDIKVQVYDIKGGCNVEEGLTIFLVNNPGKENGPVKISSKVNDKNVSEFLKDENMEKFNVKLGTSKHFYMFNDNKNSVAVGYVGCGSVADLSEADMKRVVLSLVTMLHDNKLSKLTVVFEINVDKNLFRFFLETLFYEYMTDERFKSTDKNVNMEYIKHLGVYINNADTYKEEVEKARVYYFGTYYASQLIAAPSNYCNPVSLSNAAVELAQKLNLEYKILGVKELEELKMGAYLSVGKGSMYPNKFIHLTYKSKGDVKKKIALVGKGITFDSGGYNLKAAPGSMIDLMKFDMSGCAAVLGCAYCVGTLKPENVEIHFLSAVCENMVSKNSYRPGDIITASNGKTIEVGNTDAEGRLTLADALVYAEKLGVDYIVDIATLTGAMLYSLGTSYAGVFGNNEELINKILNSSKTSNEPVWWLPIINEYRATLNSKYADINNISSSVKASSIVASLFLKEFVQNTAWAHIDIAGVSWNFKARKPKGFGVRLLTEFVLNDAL
For `O=C(COC(=O)c1ccc(S(=O)(=O)NCc2ccco2)cc1)Nc1ncc(Cl)cc1Cl`, the inhibition was -2.24% (inactive). The value for `N/C(Cc1ccc(Cl)cc1Cl)=N\OC(=O)c1ccccc1` was 0.73% (inactive). The same measure for `COc1ccc(OCc2cccc(C(=O)O)c2)cc1`: 53.7% (inactive); for `CCOc1ccc(OCc2cccc(C(=O)N(CC)CC)c2)cc1`: -4.73% (inactive). The same measure for `O=C(Nc1ccc(C(=O)O)cc1)/C(=C\c1ccco1)NC(=O)c1ccccc1`: 45.7% (inactive); for `CN(C(=O)CSCC(=O)O)C1CCCCC1`: -10.4% (inactive). With `CCOC(=O)/C(N=Nc1ccc(Cl)cc1)=C(/O)c1ccc([N+](=O)[O-])cc1`, the inhibition is 3.08% (inactive).

On to `Nc1[nH]ncc1-c1ccc(F)cc1`, for which the inhibition is 55.5% (inactive). The same measure for `Nc1[nH]ncc1-c1ccccc1`: -3.57% (inactive). The same measure for `COC(=O)c1cc(C(=O)OC)n(Cc2ccc(Br)cc2)n1`: -9.56% (inactive); for `CC(=O)c1c(C)[n+]([O-])c2ccc3c(non3O)c12`: 10.2% (inactive); for `C[n+]1c(/C=C/c2ccc3c(c2)OCO3)ccc2ccccc21`: 0.47% (inactive). The same measure for `CC[n+]1ccccc1/C=C/c1ccc(N(C)C)cc1`: 56.5% (inactive); for `CN(C)c1ccc(/C=C/c2ccc3c4ccccc4ccc3[n+]2-c2ccccc2)cc1`: 13.1% (inactive). With `CC[n+]1ccc(/C=C/c2ccc(N(C)C)cc2)c2ccccc21`, the inhibition was 50.7% (inactive). With `C=CC(C)(C)c1cc2cc3ccoc3cc2oc1=O`, the inhibition is 3.93% (inactive). The value for `Cc1nc(C)c(-c2ccn(S(=O)(=O)c3ccc(Cl)cc3)n2)o1` was -15.8% (inactive); that for `COC(=O)c1ccc(COc2ccc(C)cc2[N+](=O)[O-])o1` was 5.81% (inactive). The same measure for `Cc1ccc(OCc2ccc(C(=O)NN)o2)c([N+](=O)[O-])c1`: -2.38% (inactive); for `CCN1CCN(CCn2c(=S)[nH]c3cc4c(cc3c2=O)OCO4)CC1`: 10.8% (inactive); for `COc1ccc(C2CCN(CC(=O)N(C)C)CC2O)cc1` (stereo not given): -0.46% (inactive). The same measure for `Cc1ccccc1NC(=O)COC(=O)c1c[nH]c(=O)[nH]c1=O`: -3.99% (inactive).

For the molecule `CN(c1ccccc1C(=O)N1CCN(c2cccc(Cl)c2)CC1)S(C)(=O)=O`, the inhibition was -10.5% (inactive). The value for `O=C1CC(=O)C(n2cncn2)C(c2ccc(Cl)cc2)C1` (stereo not given) was 41.7% (inactive); that for `O=C1CC(=O)C(n2cncn2)C(c2cccc(Cl)c2)C1` (stereo not given) was -45.4% (inactive); that for `COC(=O)COc1cc(Br)c(/C=C2/SC(=O)N(CC(=O)N3CCCC3)C2=O)cc1OC` was 26.7% (inactive).

For `CCOc1c(Br)cc(/C=C2/SC(=O)N(CC(=O)N3CCCC3)C2=O)cc1OC`, the inhibition is -3.92% (inactive).

Regarding `NC(=O)COc1ccccc1/C=C1/SC(=O)N(CC(=O)N2CCc3ccccc3C2)C1=O`, the inhibition was -2.36% (inactive). As to `COC(=O)COc1ccc(/C=C2/SC(=O)N(CC(=O)N3CCCC3)C2=O)cc1Br`, the inhibition was 14.7% (inactive).

As to `COc1cccc(/C=C2/SC(=O)N(C)C2=O)c1OCc1ccc(C(=O)O)cc1`, the inhibition was 25.1% (inactive). The value for `CCOc1cc(/C=C2\SC(=Nc3ccc(F)cc3)N(c3ccc(F)cc3)C2=O)ccc1OCC(=O)O` was 42.8% (inactive); that for `CCOc1ccc(C(=O)NCC(=O)N2CCc3ccccc3C2)cc1OCC` was -4.26% (inactive). The value for `COc1cc(/C=C2\SC(=Nc3ccc(F)cc3)N(c3ccc(F)cc3)C2=O)ccc1OCC(=O)O` was 38.3% (inactive); that for `COC(=O)c1cccc(NC(=O)Cc2nc(-c3ccccc3)sc2-c2ccc(C)cc2)c1` was 1.12% (inactive).

For the molecule `COc1ccc(CN2CCN(C)CC2)cc1OCc1ccccc1`, the inhibition is -2.4% (inactive). The value for `Cc1ccc(C(=O)N2CCSC2=S)cc1` was 8.96% (inactive). The value for `CCc1nc(Sc2nc(C)cc(C)n2)c2oc3ccccc3c2n1` was -4.31% (inactive); that for `CCOC(=O)c1ccc(S(=O)(=O)NNC(=O)COc2ccccc2C)cc1` was -5.37% (inactive); that for `O=C(CSc1nnc(CN2CCCCCC2=O)n1-c1ccccn1)NCC(F)(F)F` was -5.65% (inactive). As for `C/C(=C\c1ccccc1)CN1CCC(C(=O)N2CCC(C)CC2)CC1`, the inhibition is 1.41% (inactive). The value for `COCc1nnc(NC(=O)c2cc(C(=O)OC)cc([N+](=O)[O-])c2)s1` was 6.44% (inactive); that for `COCCSc1nnc(NC(=O)c2ccc([N+](=O)[O-])cc2)s1` was -6.15% (inactive). The value for `CCc1nn(-c2ccccc2)c(N)c1-c1ccc(OC)c(OC)c1` was 1.87% (inactive); that for `COC(=O)c1ccc(/C=C/c2ccc3cccc(OC)c3n2)cc1` was 0.52% (inactive). The value for `O=[N+]([O-])c1ccc(/C=C/c2ccc3cccc([N+](=O)[O-])c3n2)cc1` was -6.24% (inactive). `CSc1ccc(/C=C/c2ccc3cccc(O)c3n2)cc1`: the inhibition was 14.9% (inactive). `COc1cc(/C=C/c2ccc3cccc([N+](=O)[O-])c3n2)ccc1OCC(=O)O`: the inhibition is 20.7% (inactive). The value for `CCCn1nnc(NC(=O)c2ccco2)n1` was -183% (inactive); that for `CCC(C)n1c(SCC(=O)NC(=O)Nc2ccc3c(c2)OCCO3)nc2ccccc2c1=O` (stereo not given) was -1.6% (inactive); that for `CCOC(=O)c1cn2nc(Oc3ccc(OC)cc3)ccc2n1` was 9.2% (inactive). The same measure for `CCCCCOC(=O)NC1CCS(=O)(=O)C1` (stereo not given): -3.96% (inactive); for `CCOC(=O)C1(CCSC)NC(c2ccco2)C2C(=O)N(CC)C(=O)C21` (stereo not given): 5.79% (inactive); for `CCC(=O)NCCc1c[nH]c2ccccc12`: -4.01% (inactive).

For `CC(C)C(=O)NCCc1c[nH]c2ccccc12`, the inhibition is 3.48% (inactive).

For `CSc1n[nH]c(=O)n1-c1ccc(Cl)cc1`, the inhibition was -4.84% (inactive).

For the molecule `Cc1sc(NC(=O)c2ccc(Cl)s2)c(C(N)=O)c1C`, the inhibition is -3.24% (inactive).

In the case of `O=[N+]([O-])c1ccc(Sc2ccccc2)nc1`, the inhibition is -3.15% (inactive).

In the case of `O=[N+]([O-])c1ccc(Sc2ccccn2)nc1`, the inhibition is 6.7% (inactive). The value for `Cc1ccc2oc(=O)c3cnn(CC(=O)NCCc4ccsc4)c3c2c1` was 11.8% (inactive); that for `CCOC(=O)Cn1nnnc1CN(Cc1ccc(OC)cc1)Cc1cc2cc(CC)ccc2[nH]c1=O` was 7.13% (inactive).

On to `CCc1cccc2c(=O)c(C(=O)N3CCCCCC3)c[nH]c12`, for which the inhibition is 3.21% (inactive).

In the case of `CCN1CCc2c(OCC(=O)N3CCCc4ccccc43)cccc2C1=O`, the inhibition was 0.37% (inactive). The value for `CCc1ccc(-c2c(C)sc(NC(C)=O)c2C(N)=O)cc1` was 41.9% (inactive); that for `Cc1sc(NC(=O)/C=C/C(=O)O)c(C(N)=O)c1-c1ccc(C(C)(C)C)cc1` was 21.9% (inactive). The value for `Cc1sc(NC(=O)C2CCCCC2C(=O)O)c(C(N)=O)c1C` (stereo not given) was 45% (inactive); that for `CCc1c(C)sc(NC(=O)C2CCCCC2C(=O)O)c1C(N)=O` (stereo not given) was 50.6% (inactive); that for `CC(C)=C1C2CCC1C(C(=O)Nc1sc(C)c(-c3ccc(C(C)C)cc3)c1C(N)=O)C2C(=O)O` (stereo not given) was -4% (inactive). The same measure for `Cc1sc(NC(=O)CCC(=O)O)c(C(N)=O)c1-c1ccccc1`: 18% (inactive); for `Cc1sc(NC(=O)C2C3CCC(C3)C2C(=O)O)c(C(N)=O)c1-c1ccc(C(C)(C)C)cc1` (stereo not given): 39.7% (inactive); for `COC(=O)c1c(NC(=O)/C=C/C(=O)O)sc(C)c1-c1ccc(C(C)C)cc1`: 15.5% (inactive). On to `COc1ccccc1-c1n[nH]c(=S)n1N`, for which the inhibition is -6.79% (inactive). The same measure for `COC(=O)/C(=C/c1ccccc1)NC(=O)c1ccco1`: 0.48% (inactive); for `COC(=O)c1ccc(CN2CCN(Cc3ccc(F)cc3)C(CCO)C2)cc1` (stereo not given): -9.03% (inactive). The same measure for `Cc1ccc(NC(=O)C(CC(C)C)NC(=O)C2CCC(C)CC2)nc1` (stereo not given): -1.65% (inactive); for `CC(C)NC(=O)COC(=O)c1ccc(Cl)c(S(=O)(=O)N2CCCC2)c1`: 4.58% (inactive). The same measure for `Cc1ccc2cc(CCNC(=O)c3ccco3)c(=O)[nH]c2c1C`: -13.9% (inactive); for `O=C(CCC(=O)NNC(=O)COc1ccccc1)NCc1ccccc1`: -10.8% (inactive); for `CC(=O)C1=C(O)C(=O)N(CCCO)C1c1ccccc1` (stereo not given): 27.1% (inactive). Turning to `O=C(c1ccc(S(=O)(=O)N2CCCCC2)cc1)N(c1ccccn1)C1CCCCC1`, the inhibition is 0.89% (inactive).

As for `O=[N+]([O-])c1ccc(N2CCCC2)cc1NC(c1ccccc1)c1ccccc1`, the inhibition is 8.49% (inactive).

As for `CCOc1ccc(NC(=O)C(=O)N/N=C\c2ccc(CNS(=O)(=O)c3ccccc3)o2)cc1`, the inhibition is 0.49% (inactive). The same measure for `O=Cc1cc(N=Nc2ccccc2Cl)ccc1O`: 40.2% (inactive); for `O=C1CCCC(O)=C1N=Nc1cccc(C(=O)O)c1`: 46.3% (inactive); for `O=C(NC1CCCCC1)c1sc(=S)n2c1[nH]c(=O)c1ccccc12`: 24.2% (inactive).

On to `CCCCCNC(=O)c1ccc2c(=O)[nH]c3c(C(=O)NCC4CCCO4)sc(=S)n3c2c1` (stereo not given), for which the inhibition is 53.8% (inactive). The same measure for `Cc1ccc(CNC(=O)c2ccc3c(=O)[nH]c4c(C(=O)NCC5CCCO5)sc(=S)n4c3c2)cc1` (stereo not given): 1.99% (inactive); for `O=C(NCc1ccccc1)c1sc(=S)n2c1[nH]c(=O)c1ccccc12`: 27.9% (inactive).

As to `Cc1ccc(Nc2nc(N)nc(CSc3nnc(-c4ccncc4)o3)n2)cc1`, the inhibition is -3.96% (inactive). In the case of `O=c1cc(C(Cl)(Cl)Cl)oc2c1ccc1ccccc12`, the inhibition is -3.47% (inactive).

As for `CC(=O)C1=C(O)C(=O)N(c2ccc(S(N)(=O)=O)cc2)C1c1ccc([N+](=O)[O-])cc1` (stereo not given), the inhibition was 23% (inactive).

Take `Cc1ccc(N2CC(=O)Nc3c(oc4nc(-c5ccccc5)cc(C)c34)C2=O)cc1`: the inhibition was -16.6% (inactive). The value for `CCOC(=O)CSc1[nH]c(=O)cc(C)c1C#N` was 17% (inactive); that for `Cc1cc(=O)[nH]c(SCC(=O)c2ccccc2)c1C#N` was 16.9% (inactive); that for `COC(=O)CSc1[nH]c(=O)cc(C)c1C#N` was 0.03% (inactive). The value for `Cc1cc(=O)[nH]c(SCC(=O)O)c1C#N` was 2.48% (inactive).
